An excerpt weighted towards active compounds, which were near 12% of everything screened.
BAZ2B block: blocks human BAZ2B. Q9UIF8. 360,000 compounds, 4.4% hits. AlphaScreen BAZ2B-H3K14Ac peptide displacement. Potency, µM (highest dose often 114 µM), for inactives: at the top dose activity change, negative = inhibition, actives largely listed as inhibitors; further: on the % scale 0 is the no-effect control and ±100 the full control effect; nearly all actives have a fitted effect of over 60% in size
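Compounds, titrated to a top concentration of 110 uM, were incubated 30 min at room temperature with preformed BAZ2B/acetyl-K14 H3 peptide complex (50 nM each). Proximity signal was measured by AlphaScreen after 20 min with beads.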
JMJD2A Tudor inh: JMJD2A Tudor domain (human) inhibition; O75164; AlphaScreen JMJD2A-Tudor / H3K4me3 peptide binding; Potency, µM (doses to about 114 µM), without a hit: top-dose activity change, negative = inhibition, actives largely listed as inhibitors; 390,000 compounds, 4.4% hits; AID 504339; further: on the % scale 0 is the no-effect control and ±100 the full control effect; nearly all actives have a fitted effect of over 50% in size
Target sequence (O75164 whole entry, looked up, the tested form may be a part): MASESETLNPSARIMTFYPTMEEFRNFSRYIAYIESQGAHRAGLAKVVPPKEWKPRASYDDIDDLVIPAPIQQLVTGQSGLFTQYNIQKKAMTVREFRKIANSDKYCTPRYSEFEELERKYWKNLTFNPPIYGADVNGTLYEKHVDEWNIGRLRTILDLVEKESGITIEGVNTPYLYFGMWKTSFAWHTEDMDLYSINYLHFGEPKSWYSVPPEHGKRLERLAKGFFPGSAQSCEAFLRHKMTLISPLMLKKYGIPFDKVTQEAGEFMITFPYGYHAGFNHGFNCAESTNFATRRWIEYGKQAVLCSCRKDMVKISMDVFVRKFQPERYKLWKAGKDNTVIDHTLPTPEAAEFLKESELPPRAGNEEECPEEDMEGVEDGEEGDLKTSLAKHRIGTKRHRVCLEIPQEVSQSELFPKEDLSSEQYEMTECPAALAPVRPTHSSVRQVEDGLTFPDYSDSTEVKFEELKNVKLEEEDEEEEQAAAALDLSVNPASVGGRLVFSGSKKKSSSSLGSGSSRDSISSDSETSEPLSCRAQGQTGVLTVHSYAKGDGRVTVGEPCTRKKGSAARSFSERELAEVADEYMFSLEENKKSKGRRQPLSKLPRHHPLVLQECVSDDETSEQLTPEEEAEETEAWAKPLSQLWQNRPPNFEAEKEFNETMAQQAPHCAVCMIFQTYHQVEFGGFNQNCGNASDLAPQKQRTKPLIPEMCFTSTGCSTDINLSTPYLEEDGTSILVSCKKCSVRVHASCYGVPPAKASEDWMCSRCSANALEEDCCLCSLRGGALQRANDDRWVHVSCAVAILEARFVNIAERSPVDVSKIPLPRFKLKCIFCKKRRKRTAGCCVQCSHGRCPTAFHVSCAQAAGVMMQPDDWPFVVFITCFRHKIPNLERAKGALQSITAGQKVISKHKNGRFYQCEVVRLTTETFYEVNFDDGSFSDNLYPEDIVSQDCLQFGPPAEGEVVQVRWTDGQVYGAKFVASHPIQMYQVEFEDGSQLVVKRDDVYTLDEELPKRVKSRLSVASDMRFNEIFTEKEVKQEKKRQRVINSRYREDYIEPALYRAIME
Sfp inh: Sfp phosphopantetheinyl transferase inhibition; 310,000 compounds, 3.5% hits; Biochemical Sfp PPTase activity, qHTS; Potency, µM, without a hit: largest response in the series, negative = inhibition, hits mostly inhibitors;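 further: the enzyme is Sfp with the accession as filed and its product quenches rhodamine fluorescence; 0% = enzyme reaction without inhibitor and -100% = no enzyme wells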
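Step 1, compound plus 15 nM Sfp-PPTase, 15 min, room temperature. Step 2, add rhodamine-CoA (5 uM) and BHQ-2-YbbR (12.5 uM). Step 3, read 525/598 nm fluorescence at 0 and 30 min.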
HP1b chromo inh: HP1-beta chromodomain-methylated histone interaction inhibition. 390,000 compounds, 0.56% hits. AlphaScreen HP1-beta / biotin-H3K9me3 peptide binding. Potency, µM (titrated, usually from 114 µM), inactives show at the top dose activity change, negative = inhibition, usual class: inhibitors; further: nearly all actives have a fitted effect of over 70% in size
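Compound inhibition of the preformed complex between 50 nM HP1-beta and 50 nM biotinylated H3K9me3 peptide was read by AlphaScreen. Buffer was PBS pH 7.4 with 0.01% Tween-20. Incubations ran 30 min at room temperature, with 10 ug/mL donor/acceptor beads.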
G9a block: blocks human histone lysine methyltransferase G9a; AID 504332; 350,000 compounds, 8.8% hits; Potency, µM (doses to about 102 µM), for inactives: at the highest dose activity, negative = inhibition, actives largely listed as inhibitors; G9a H3K9 monomethylation, AlphaScreen, 2 h; further: on the % scale 0 is the no-effect control and ±100 the full control effect; nearly all actives have a fitted effect of over 75% in size
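Quantitative HTS format: methyltransferase activity on a biotin-tagged H3K9 peptide is measured by AlphaScreen, using a rabbit anti-monomethyl-H3K9 antibody with streptavidin donor and anti-IgG acceptor beads. Final levels are 20 nM enzyme, 500 nM peptide, 20 uM SAM; 2 h RT.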
L3MBTL1 inh: inhibitors of human L3MBTL1. Q9Y468. AlphaScreen L3MBTL1–H3K9me1 peptide binding. Potency, µM (top dose mostly 57.1 µM), without a hit: at the highest dose activity, negative = inhibition, usual class: inhibitors. 230,000 compounds, 0.66% hits. AID 485360; further: on the % scale 0 is the no-effect control and ±100 the full control effect; nearly all actives have a fitted effect of over 60% in size
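L3MBTL1 (50 nM) pre-complexed 30 min with biotinylated H3(1-15)K9me1 peptide (75 nM), then compounds added for 30 min at room temperature; AlphaScreen streptavidin donor/nickel chelate acceptor beads (10 ug/mL final) read after 30 min dark incubation.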
Active calls of the source: *; ? = inconclusive; nt = not tested or not shown; ! = not confirmed by another sample; [ ] = another dose, or the depositor's remark. The call rests on the fitted dose curve; in most records, active means well fitted curve in the direction sought with a large enough effect; inconclusive means small, poorly fitted or top-dose-only effect, or another doubt; inactive means no such curve, though single readings can be large; an effect the other way counts as inactive or inconclusive. Potency means the concentration at half of the fitted maximal effect.

SMILES	BAZ2B block	JMJD2A Tudor inh	Sfp inh	HP1b chromo inh	G9a block	L3MBTL1 inh
COc1cccc(/C=C/C(=O)Nc2cccc(C(C)=O)c2)c1OC	-13%	1%	10%	31%	-10%	7%
CCN(C(=O)CSc1nnc2ccccn12)c1c(N)n(Cc2ccccc2)c(=O)[nH]c1=O	5%	2%	-17%	52%	50µM*	8%
C=CCNCc1cccn1-c1sc2c(c1C#N)CCCC2	?	3.2µM*	-10%	?	?	nt
Cc1ccc2c(c1)-c1c(cnn1CC(=O)O)CO2	-3%	-2%	10%	28%	-39%	0%
O=C(NCc1ccccc1F)C(=O)NCC(c1ccco1)S(=O)(=O)c1ccccc1 (stereo not drawn)	-5%	-9%	nt	24%	-10%[59 µM]	nt
N#CC1=C(Nc2ccccc2)SC=C(c2ccc(Cl)c(Cl)c2)N=C1N1CCOCC1	?	-20%	-14%	13%	4%[0.501 µM]	5%
CCc1nc(N)c(C#N)c(-c2ccc(OC)c(OC)c2)c1C	5%	-11%	9%	26%	-5%[12.7 µM]	nt
COc1ccc(CNC2CCCCC2C)c(OC)c1 (stereo not drawn)	56µM*	2µM*	-4%	?	14µM*	7%
CCOC(=O)CSc1ccc2nnc(-c3cccnc3)n2n1	6%	-6%	-15%	60%	18µM*	2%
COc1cc(C(=O)OCC(=O)NC2CCCCCC2)ccc1OCC(C)C	-4%	-8%	nt	33%	-6%	-2%
CC(C)=CCc1c(O)cc2oc3c(CC=C(C)C)c(O)c(O)c(CC=C(C)C)c3c(=O)c2c1O	50µM*	50µM*	-5%	4%	17%[12.7 µM]	nt
COc1cccc(N2CC(NC(=O)COc3ccccc3F)CC2=O)c1 (stereo not drawn)	-1%	-4%	nt	14%	3%[59 µM]	nt
c1ccc(-c2nc(Sc3ncnc4c3cnn4-c3ccccc3)n[nH]2)cc1	4%	nt	20%	nt	32µM*	3%
Cc1ccc(Cl)c(OC(=O)c2ccc(N3CCOCC3)c([N+](=O)[O-])c2)c1	?	?	-7%	?	28µM*	-29%
CCCS(=O)(=O)c1nc(S(=O)(=O)c2ccc(C)cc2)c(NCc2ccccc2Cl)s1	2%	-23%	nt	13%	1%[59 µM]	nt
CCOC(=O)C1CCN(Cc2ccc(O)c(OC)c2)CC1	?	3.2µM*	-4%	?	32µM*	1%
COc1ccc(N/C(=C(/C(Cl)=C(Cl)Cl)[N+](=O)[O-])n2nnc3ccccc32)cc1OC	56µM*	nt	20µM*	nt	14µM*	nt
O=C(NNc1ccc(-c2csnn2)cc1)c1cc(Cl)cc(Cl)c1	-2%	-20%	-11%	34%	nt	nt
CCC[C@H]1NC(=O)[C@H](C)N(C)C(=O)C(C)(C)C(=O)C(C)NC(=O)[C@H](Cc2ccc(OC)cc2)N(C)C(=O)[C@H](C(C)C)N(C)C(=O)CNC(=O)[C@H](CC(C)C)N(C)C(=O)CNC(=O)[C@H]([C@@H](C)CC)OC(=O)[C@H]1C (stereo partly drawn)	nt	22µM*	nt	-6%	nt	-8%
C=CCOc1ccc(/C=C/C(=O)OCC(=O)N2CCC(c3ccccc3)=N2)cc1	-9%	-12%	nt	22%	-5%[12.7 µM]	2%
CCN1C(=O)/C(=C2/Sc3ccccc3N2CC)SC1=S	-8%	-4%	-4%	31%	nt	1%
CCCCn1c(SCc2nc3ccccc3s2)nc2ccccc2c1=O	3%	-11%	-10%	83%	5%[59 µM]	0%
CNC(C)C(=O)NC(C(=O)N1CCCC1C(=O)NNc1ccccc1)C(C)C (stereo not drawn)	?	?	nt	20%	16%[2.33 µM]	-11%
CCOC(=O)c1c(-c2ccccc2)oc2ccc(OCC)cc12	301%	257%	?	268%	342%	85%
CCOc1ccccc1NC(=O)NCc1noc2ccc(C)cc12	?	9%	nt	39%	8%[59 µM]	nt
SMILES	BAZ2B block	JMJD2A Tudor inh	Sfp inh	HP1b chromo inh	G9a block	L3MBTL1 inh
CC(=O)Nc1c2c(nn1-c1ccc(C)cc1C)CSC2	11%	-18%	-28%	33%	-34%[59 µM]	-11%
Cc1cccc(-n2cc(-c3ccccc3)c3c(=O)[nH]cnc32)c1	45µM*	79µM*	-15%	?	?	-10%
O=C(CNc1cccc(Cl)c1)NNC(=S)NCc1ccccc1	-22%	-33%	23%	4%	?	-16%
C/C(=N\NS(=O)(=O)c1ccc([N+](=O)[O-])cc1)c1cccs1	?	?	1%	-5%	45µM*	nt
O=C(CCN1CCOCC1)NNC(=O)Nc1cccc(C(F)(F)F)c1	1%	-1%	13%	40%	-5%	nt
CCCCN1CC(COC)Oc2cccc(F)c2S1(=O)=O (stereo not drawn)	nt	-4%	nt	38%	nt	nt
COc1cc(C(=O)OCC(=O)Nc2ccc(N3CCOCC3)cc2)ccc1OCC(C)C	1%	13%	nt	24%	6.3µM*	6%
C#CCOCCOCCOCCNc1nc(N2CCN(C(=O)[C@H]([C@@H](C)CC)n3cc([C@@H](N)CC(C)C)nn3)CC2)nc(N2CCN(C(=O)[C@H]([C@@H](C)CC)n3cc([C@@H](N)CC(C)C)nn3)CC2)n1	79µM*	?	9%	6%	?	-1%
O=C(CSc1nc2ncccc2[nH]1)Nc1cc(F)ccc1F	2%	-3%	nt	23%	-43%[59 µM]	nt
COc1ccc(/C(C)=N/Nc2ccc(C(=O)O)cc2)c(OC)c1	-8%	-15%	1%	25%	1.6µM*	-18%
CCOC(=O)N1CCN(C(=O)CCCCCn2c(=S)[nH]c3ccsc3c2=O)CC1	-13%	79µM*	?	34%	18µM*	nt
COc1ccc(NC(=S)NCCc2c[nH]c3ccccc23)cc1	45µM*	-33%	18%	-25%	32%[59 µM]	-12%
CCc1cccc(NC(=O)c2oc3ccc4c(c3c2C)C(=O)CC(C)(C)O4)c1	-3%	3%	nt	31%	8%[59 µM]	nt
CCOc1ccc(CCNC(=O)c2ccc(C)c(NC3=NC4CS(=O)(=O)CC4S3)c2)cc1 (stereo not drawn)	-8%	-27%	7%	59%	nt	nt
CCN(CC)CCOc1ccccc1OC	-35%	1.3µM*	-10%	?	22µM*!	nt
CSc1cccc(CNC(=O)CC2C(=O)NCCN2CC(C)(C)C)c1 (stereo not drawn)	-18%	-15%	-4%	29%	40µM*	4%
CN(C)c1cc[n+](CC(=O)Nc2ccc(Oc3ccccc3)cc2)cc1	-2%	-11%	7%	22%	7%	25%
Cc1csc(=O)n1CC(=O)Nc1ccc(Cl)cc1F	-3%	-18%	nt	16%	3%[12.7 µM]	3%
Cc1ccc(S(=O)(=O)NC(C)C(=O)N2CCOCCOCCOCC2)cc1 (stereo not drawn)	12%	-5%	17%	-16%	71µM*	nt
O=C(Nc1cc([N+](=O)[O-])ccc1N1CCOCC1)c1ccco1	-3%	-5%	4%	31%	5%[12.7 µM]	12%
COc1ccc(OC)c2c1nc1n2CCS1	-22%	-8%	-21%	?	1.8µM*	1%
CCCCN1C(=O)C(NC(C)=O)c2ccccc21 (stereo not drawn)	-5%	-17%	?	29%	22µM*	-7%

Screening data: PubChem, National Center for Advancing Translational Sciences (NCATS)
